SMN2 splice enh: increases expression of the SMN2 splice variant. HEK293 SMN2-luciferase splicing reporter, luminescence, 30-36 h. Potency, µM (titrated, usually from 46.1 µM), without a hit: at the top dose activity change, positive = activation, actives largely listed as activators. 210,000 compounds, 2.8% hits; note: % of control where 0% means no effect; nearly all actives have a fitted effect of over 55% in size
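HEK293 cells carry an SMN2 minigene-luciferase reporter in which exon 7 inclusion puts luciferase in frame. Cells were seeded at 2000 cells/well, attached for 10-12 hours, then exposed to compounds for 30-36 hours at 37C before ONE-Glo luminescence.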
NPC1 prom act: NPC1 promoter activation; Potency, µM (doses to about 9.22 µM), without a hit: at the highest dose activation, actives largely listed as activators; Huh7 NPC1 promoter luciferase reporter, 24 h; 320,000 compounds, 2.4% hits; note: % of control where 0% means no effect; nearly all actives have a fitted effect of over 60% in size
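Stably transfected Huh7 (NPC1 promoter→luciferase), 1500 cells/well in Opti-MEM + 10% FBS, 2 h settle, then compound 24 h at 37 °C. Luminescence after 10 min with Amplite reagent.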
ELG1 genotox: induces genotoxicity in HEK293T cells with luciferase-tagged ELG1. 330,000 compounds, 1.3% hits. HEK293T ELG1-luciferase reporter, luminescence, 16 h. AID 504466. Potency, µM (doses to about 46 µM), without a hit: top-dose activity change, positive = activation, actives largely listed as activators; note: % of control where 0% means no effect; nearly all actives have a fitted effect of over 60% in size
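HEK293T cells expressing luciferase-tagged ELG1 were exposed to compound or DMSO vehicle for 16 hr at 37 °C and 5% CO2. Luciferase activity was then measured with ONE-Glo after 30 min at room temperature.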
Rab9 prom act: Rab9 promoter activation; AID 485297; 320,000 compounds, 2.8% hits; Potency, µM (highest dose often 9.22 µM), for the others: at the top dose activation, negative = inhibition, hits mostly activators; Huh7 Rab9 promoter-luciferase reporter, luminescence, 24 h; note: % of control where 0% means no effect; nearly all actives have a fitted effect of over 60% in size
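Luciferase signal after 10 min detection reagent at ambient indicates Rab9 promoter upregulation; stably transfected Huh7 cells were treated 24 h with compound in DMSO at 37 °C, 5% CO2.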
FLuc modulator: counter-screen for miR-21 project: firefly luciferase inhibitors or activators. P08659. purified FLuc, Km substrates, luminescence inhibition. Potency, µM (highest dose often 57.5 µM), without a hit: at the highest dose activity change, negative = inhibition, actives largely listed as inhibitors. 360,000 compounds, 6.9% hits. AID 588342;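 note: plate controls were vehicle for no effect and reference inhibitor for full effect; nearly all actives have a fitted effect of over 55% in size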
Target sequence (P08659 whole entry, looked up): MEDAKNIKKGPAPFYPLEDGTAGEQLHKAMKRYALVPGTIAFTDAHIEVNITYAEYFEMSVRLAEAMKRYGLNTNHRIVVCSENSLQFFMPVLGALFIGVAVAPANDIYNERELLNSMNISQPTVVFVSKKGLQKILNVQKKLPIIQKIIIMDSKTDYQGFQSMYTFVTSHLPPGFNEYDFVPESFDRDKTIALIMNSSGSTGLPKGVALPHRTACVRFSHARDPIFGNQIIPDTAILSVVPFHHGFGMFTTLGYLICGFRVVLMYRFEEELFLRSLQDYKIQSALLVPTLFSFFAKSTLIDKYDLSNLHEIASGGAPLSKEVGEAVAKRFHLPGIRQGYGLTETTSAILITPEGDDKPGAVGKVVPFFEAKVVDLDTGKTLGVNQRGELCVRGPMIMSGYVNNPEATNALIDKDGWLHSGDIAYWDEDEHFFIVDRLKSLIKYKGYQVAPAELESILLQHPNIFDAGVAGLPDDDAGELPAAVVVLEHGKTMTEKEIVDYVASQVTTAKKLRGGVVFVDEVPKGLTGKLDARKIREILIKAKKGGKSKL
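Biochemical qHTS of compounds, final roughly 60 µM downward over six points, against 10 nM purified firefly luciferase using Km concentrations of substrates (10 uM D-luciferin, 10 uM ATP) in Tris acetate pH 7.5 buffer; luminescence output.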
Luc counter: blocks Kinase-Glo luciferase, a counter-screen artifact. Q27757. Kinase-Glo luciferase, ATP luminescence, 8 min. 200,000 compounds, 0.28% hits. Potency, µM (doses to about 38.3 µM), for the others: at the top dose activity change, negative = inhibition, usual class: inhibitors; note: % is set by controls: 0 for no effect and ±100 for the full control effect; nearly all actives have a fitted effect of over 60% in size
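Luminescence was the read-out, taken after 8-minute incubation at ambient temperature. Luciferase turned over luciferin with 10 uM ATP in imidazole pH 7.2 buffer containing KCl, MgCl2, Tween 20 and BSA.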
* marks the source's active call; other numbers are inactive results; ? = inconclusive; / = no result given; [ ] = remark or other dose. The list is not random: actives were taken first. Their share in the collection is about 7.5%. Calls come from the whole dose curve; as a rule, active = well fitted curve in the direction sought with a large enough effect; inconclusive = small, poorly fitted or top-dose-only effect, or another doubt; inactive = no such curve, though single readings can be large; an effect the other way counts as inactive or inconclusive. Potency is the fitted concentration of half-maximal effect.

SMILES | SMN2 splice enh | NPC1 prom act | ELG1 genotox | Rab9 prom act | FLuc modulator | Luc counter
CC(/C=N/NC(=O)c1ccncc1)=C\c1ccc(C(C)C)cc1 | / | 28% | 0% | 2.8µM* | ? | /
CCOC(=O)CN1N=C(/C=C/c2ccc(C)cc2)CCC1=O | 9% | 1% | 4% | -5% | ? | -2%
CCOc1nc(-c2ccccc2)ccc1-c1noc(-c2ccc(C)cc2)n1 | -18% | / | / | / | -17% | /
COc1ccc(NC(=O)CSc2nnnn2C)cc1 | / | -1% | 0% | -4% | 1% | -4%
CC(=O)Nc1ncc(N=Nc2cccc(C(F)(F)F)c2)s1 | / | 2% | 13% | 19% | 0% | /
CCCCCOc1ccc(CSc2ncn[nH]2)cc1 | 11µM* | ? | ? | 2.5µM* | 12µM* | 1%
CSc1ccccc1C(=O)NCCSc1ccccc1 | 27% | 11% | ? | 12% | -18% | -4%
N/C(=N\OC(=O)c1ccc(Cl)cc1)c1ccn[nH]1 | / | 1.3µM* | 2.6µM* | 1.6µM* | 3µM* | /
CC(C)c1cc(C(=O)Nc2cc(Cl)ccc2O)no1 | 13µM* | 2.8µM* | ? | 1.6µM* | 7.6µM* | -3%
CCc1nccn1CCC(=O)NC1CC(C)(C)Cc2c1cnn2-c1cccc(F)c1 (stereo unspecified) | / | -4% | -4% | 5% | 0% | /
Fc1ccc2nc(Nc3nc4c(F)cccc4s3)sc2c1 | ? | ? | 2% | ? | 9.5µM* | -2%
CC(=O)Nc1cccc(NC(=O)C(=O)NCCc2csc3nc(-c4ccccc4F)nn23)c1 | / | / | / | / | -8% | /
O=C(Nc1cccc(O)c1)c1cccc(NC(=O)c2cccs2)c1 | / | 15% | -12% | 0% | 13µM* | /
CCn1cc(CN2CCc3c([nH]c4ccccc34)C2c2cccc(OC)c2OC)c(C)n1 (stereo unspecified) | / | -5% | -3% | -1% | -2% | -4%
N/C(=N\OC(=O)/C=C/c1ccccc1Cl)c1ccccn1 | ? | 0.5µM* | ? | 0.28µM* | 0.6µM* | ?
CCc1ccc(N2CC(C(=O)Nc3ccc4c(c3)OCCO4)CC2=O)cc1 (stereo unspecified) | / | 1% | ? | 4% | -16% | /
O=C(CSc1nc2ccccc2s1)c1cc2ccccc2o1 | 0% | / | / | / | 17µM* | -1%
Clc1ccc2nc(CSCc3ccccc3)cn2c1 | 13µM* | 1.6µM* | ? | 2µM* | 7.6µM* | -1%
Cc1nc(-c2ccc(C(=O)Nc3cccc(F)c3)cc2)cs1 | / | 0.089µM* | ? | ? | 0.27µM* | /
Cc1ccccc1-n1c(SCC(N)=O)nc2sc(-c3ccccc3)cc2c1=O | -12% | -2% | -6% | -4% | -7% | -5%
CC(C)c1ccc(O)c(NC(=S)NC(=O)c2ccc3c(c2)OCO3)c1 | / | 2.2µM* | 22% | ? | 6.7µM* | /
Nc1nnc(SCC(=O)Nc2cccnc2Cl)s1 | / | 2% | -4% | -6% | -8% | /
O=C(Nc1ccccn1)c1ccc(COc2ccccc2Cl)o1 | 14% | 0% | ? | 26% | 17µM* | -4%
COc1ccc2nc(NC(=O)c3ccccc3F)sc2c1 | / | 0.45µM* | ? | 0.32µM* | 0.34µM* | /
CC(C)OC(=O)c1ccc(COC(=O)c2cnccn2)cc1 | -8% | 1% | 2% | 0% | 7.6µM* | -11%
SMILES | SMN2 splice enh | NPC1 prom act | ELG1 genotox | Rab9 prom act | FLuc modulator | Luc counter
O=C(CCSc1ccc(Cl)cc1)N1CCCCCC1 | 7% | ? | 14% | 3.5µM* | 19µM* | -2%
Cc1nn2c3c(cnc2c1-c1ccc(Cl)cc1)C(=O)CC(c1ccc(C(C)C)cc1)C3 (stereo unspecified) | 6% | / | / | / | 1% | /
CC(C)Sc1ncnc2c1oc1ccccc12 | 10% | 4% | 3% | 17% | 24µM* | -2%
CCC(=O)N1CCc2cc(Br)cc(S(=O)(=O)CCC(=O)N3CCN(c4ccccc4OC)CC3)c21 | 1% | / | / | / | -5% | /
Clc1ccc(OCCCn2ccnc2)c(Br)c1 | -11% | -5% | 0% | -7% | 19µM* | 0%
O=c1oc2ccccc2n1CSc1nc2ccccc2s1 | 14% | 2.8µM* | ? | 4µM* | 12µM* | -2%
O=C(Nc1cccc(C(=O)N2CCN(c3ccc(F)cc3)CC2)c1)c1nsc2ccccc12 | / | / | / | / | 0.85µM* | /
CC1CCc2c(sc3nnn(CC(=O)Nc4ccccc4Cl)c(=O)c23)C1 (stereo unspecified) | -3% | / | / | / | -1% | /
Cc1ccc(-n2c(=O)c3c4c(sc3n(CC(=O)c3ccc(Cl)cc3)c2=O)CCC4)cc1C | -1% | / | / | / | -3% | /
O[C@@H](c1cc([C@@]23C[C@H]4CC[C@@H]2C[C@H](C4)C3)nc2c(Cl)cc(Cl)cc12)C1CCCCN1 (stereo partly specified) | 1%[9.22 µM] | / | / | / | / | -9%[7.66 µM]
Cc1cc(C)c(S(=O)(=O)N2CCOC2CNC(=O)C(=O)NCCCN2CCOCC2)c(C)c1 (stereo unspecified) | / | 2.5µM* | ? | 1.4µM* | 8.5µM* | /
O=c1cc(-c2ccc([N+](=O)[O-])cc2)nc2cc(-c3ccc(Cl)cc3)[nH]n12 | -3% | 0% | -1% | -7% | ? | 0%
CCc1nnc(SCC(=O)Nc2ccc(N3CCOCC3)cc2)n1C | / | -1% | 9% | 6% | 21µM* | /
Cc1ccc(SCc2cn3c(C)csc3n2)cc1 | 8.9µM* | 0.63µM* | 1.6µM* | 0.63µM* | 2.1µM* | -17%
C/C(=N/NC(=O)c1cccs1)c1ccco1 | ? | 28% | ? | ? | 17µM* | -18%
COc1cc2nc(NC(=O)c3ccc(S(=O)(=O)N4CCOCC4)cc3)sc2cc1OC | / | / | / | / | -14% | /
CC(C)(C)c1ccc(OCC(=O)Nc2cccc(S(=O)(=O)NC3=NCCCCC3)c2)cc1 | / | -1% | 0% | -1% | 11µM* | /
Cc1ccc2oc(-c3cccc(NC(=O)Cc4ccc(Cl)cc4)c3)nc2c1 | -5% | / | / | / | 1% | /
CCC(=O)Nc1ccc(NC(=O)c2cc3ccccc3o2)c(OC)c1 | / | 2.5µM* | ? | 4µM* | ? | /
CC(=O)N1c2ccccc2C(=O)C1N1CCN(c2ccccc2F)CC1 (stereo unspecified) | / | / | / | / | -11% | /
COc1ccccc1CNC(=O)c1ccc(-c2nc(CS(=O)c3ccc(C)cc3)c(C)o2)cc1 (stereo unspecified) | / | / | / | / | -17% | /
COc1cccc(N2CCN(C(=O)CN3C(=O)COc4ccc(S(=O)(=O)N5CCC(C)CC5)cc43)CC2)c1 | ? | / | / | / | 4% | /
COc1ccc(C(=O)C2CCN(C(=O)Nc3ccc(C)cc3)CC2)cc1 | / | 10% | -10% | 14% | 4.8µM* | /
CCCCn1c(N)c(N(CCOC)C(=O)COC(=O)/C=C/c2ccc(Br)cc2)c(=O)[nH]c1=O | / | -8% | -7% | 5% | 4% | /
Cc1ccnc(NC(=O)c2ccccc2[N+](=O)[O-])c1 | 20% | 27% | 2% | 17% | -26% | -4%
CC1(C)C(=O)N(CC(=O)Nc2ccc(OC(F)(F)F)cc2)c2ccccc21 | / | / | / | / | -3% | /

High-throughput results (PubChem BioAssay)
